High-throughput results deposited in PubChem by National Center for Advancing Translational Sciences (NCATS).
The sample as a whole holds a higher share of hits than the screen did.
nsP2pro primary: Primary qHTS for inhibitors of NSP2Pro chikungunya virus (CHIKV); AID 1964107, 2024; Potency, µM (doses to about 24.9 µM), for the others: at the top dose activity change, negative = inhibition, usual class: inhibitors; FRET peptide cleavage, nsP2pro, fluorescence 1 h; Polyprotein P1234 (Chikungunya virus (strain S27-African prototype)), Q8JUX6; actives 1.1% (n = 31,000); further: nearly all actives have a fitted effect of over 60% in size
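Purified recombinant nsP2pro (150 nM final) in 10 mM Tris-HCl pH 8.0 with 0.01% Tween 20 was preincubated 15 min at room temperature with compound (7 concentrations, up to 25 uM). FRET peptide 2 substrate (2.5 uM final) was then added; fluorescence was read after 1 h.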
nsP2 cell sec: Secondary cell base assay for inhibitors of NSP2Pro Chikungunya virus (CHIKV); shares compounds with nsP2pro primary; cell-based CHIKV nsP2 protease reporter assay; Potency, µM (titrated, usually from 51.1 µM), without a hit: top-dose activity change, negative = inhibition, actives largely listed as inhibitors; actives 10% (n = 450); AID 1964100, 2024; further: nearly all actives have a fitted effect of over 70% in size
Target sequence (Q8JUX6 220-798 limits assumed): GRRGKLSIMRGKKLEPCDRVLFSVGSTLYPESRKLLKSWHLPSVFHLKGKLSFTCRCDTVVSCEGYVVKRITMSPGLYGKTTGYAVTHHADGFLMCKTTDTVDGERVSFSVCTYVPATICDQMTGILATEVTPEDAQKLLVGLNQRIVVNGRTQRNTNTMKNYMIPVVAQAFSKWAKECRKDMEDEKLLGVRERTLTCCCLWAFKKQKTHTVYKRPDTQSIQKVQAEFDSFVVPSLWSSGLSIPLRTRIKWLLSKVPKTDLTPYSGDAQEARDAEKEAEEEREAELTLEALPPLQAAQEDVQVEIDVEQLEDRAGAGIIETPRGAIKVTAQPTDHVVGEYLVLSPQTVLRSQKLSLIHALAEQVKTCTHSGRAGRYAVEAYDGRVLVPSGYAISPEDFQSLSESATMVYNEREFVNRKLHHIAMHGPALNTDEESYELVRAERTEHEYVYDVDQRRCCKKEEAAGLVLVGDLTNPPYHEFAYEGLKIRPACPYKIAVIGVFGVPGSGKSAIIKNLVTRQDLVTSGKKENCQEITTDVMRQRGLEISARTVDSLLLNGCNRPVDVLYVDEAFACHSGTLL
NSP2 full ctr: Selectivity profile for inhibitors of NSP2Pro chikungunya virus (CHIKV): Full length NSP2 enzyme counterscreen (CHIKV-NSP2); actives 39% (n = 410); AID 1964101, 2024; shares compounds with nsP2pro primary; Potency, µM (doses to about 50.7 µM), inactives show at the top dose activity change, negative = inhibition, usual class: inhibitors; Full-length CHIKV NSP2 protease enzymatic counterscreen; further: nearly all actives have a fitted effect of over 65% in size
Furin counterscr: Selectivity profile for inhibitors of NSP2Pro chikungunya virus (CHIKV): Human furin counterscreen; Potency, µM (top dose mostly 50.6 µM), without a hit: at the highest dose activity change, negative = inhibition, most hits filed as inhibitors; actives 6% (n = 410); shares compounds with nsP2pro primary; Recombinant human furin enzymatic counterscreen, fluorogenic substrate
NS23 peptide cs: Selectivity profile for inhibitors of NSP2Pro chikungunya virus (CHIKV): Endogenous NS2/3 peptide Counterscreen. shares compounds with nsP2pro primary. Purified CHIKV nsP2 protease, endogenous NS2/3 peptide cleavage. Potency, µM (highest dose often 51 µM), for the others: top-dose activity change, negative = inhibition, most hits filed as inhibitors. actives 34% (n = 410); further: nearly all actives have a fitted effect of over 55% in size
Papain cs: Selectivity profile for inhibitors of NSP2Pro chikungunya virus (CHIKV): Papain Counterscreen | shares compounds with nsP2pro primary | purified papain protease activity, enzymatic inhibition | Potency, µM (highest dose often 51 µM), inactives show at the highest dose activity change, negative = inhibition, most hits filed as inhibitors | actives 5% (n = 410)
nsP2pro confirm: Confirmatory qHTS for inhibitors of NSP2Pro chikungunya virus (CHIKV) | shares compounds with nsP2pro primary | CHIKV nsP2 protease enzymatic activity, qHTS | Potency, µM (top dose mostly 25.5 µM), without a hit: top-dose activity change, negative = inhibition, most hits filed as inhibitors | actives 43% (n = 410) | AID 1964105, 2024; further: nearly all actives have a fitted effect of over 75% in size
HCV NS3 counter: Selectivity profile for inhibitors of NSP2Pro chikungunya virus (CHIKV): NS34A-HCV Counterscreen | shares compounds with nsP2pro primary | HCV NS3/4A protease biochemical counterscreen | Potency, µM (titrated, usually from 50.9 µM), usual class: inhibitors | actives 20% (n = 410) | AID 1964106, 2024; further: nearly all actives have a fitted effect of over 55% in size
The depositor's hits bear a star; i = inactive; ? = inconclusive; [ ] = remark or other dose. The call rests on the fitted dose curve. On the % scale 0 is the no-effect control and ±100 the full control effect; potency means the concentration at half of the fitted maximal effect.

SMILES | nsP2pro primary | others
CN(C)c1ccc(CNc2nc(-c3ccco3)nn2C(=O)c2cccc([N+](=O)[O-])c2)cc1 | -5.3%
Cc1ccc(S(=O)(=O)Nc2cc([N+](=O)[O-])ccc2C(=O)Nc2nc(-c3ccccc3)cs2)cc1 | i
N[C@@H](Cc1ccccc1)C(=O)Nc1ccc(Cl)cc1C(=O)c1ccc[nH]1 | 0.9%
CCN1CCN(c2ncc3c(n2)CCN(Cc2cc(F)cc(F)c2)C3)CC1 | -6.8%
CC(=O)OC[C@]12C[C@H](OC(=O)CC(C)C)C(C)=C[C@H]1O[C@@H]1[C@H](O)[C@@H](O)[C@@]2(C)[C@]12CO2 | -7.2%[10 µM]
O=C(O)c1ccc(N2C(=O)/C(=C/c3ccc(-c4ccc([N+](=O)[O-])cc4)o3)C=C2c2ccccc2)cc1 | 7.85µM* | nsP2 cell sec=-17.8%;NSP2 full ctr=?;Furin counterscr=-18.2%;NS23 peptide cs=-15.4%;Papain cs=18.3µM*;nsP2pro confirm=-26.1%;HCV NS3 counter=i
C#CC(=O)N(c1ccc(OC)cc1OC)C(C(=O)NCC(=O)OCC)c1cccs1 (stereo not drawn) | 0.624µM* | nsP2 cell sec=-17.4%;NSP2 full ctr=1.3µM*;Furin counterscr=-5.2%;NS23 peptide cs=2.91µM*;Papain cs=-8.4%;nsP2pro confirm=0.798µM*;HCV NS3 counter=i
Cc1cc(C)nc(NC(=S)N2CCN(c3ccc(S(C)(=O)=O)cc3F)CC2)c1 | 0.4%
Cc1cccc2nc(NC3=NC(c4[nH]ncc4Cl)C4=C(CCCC4=O)N3)oc12 (stereo not drawn) | -3.2%
Cc1cc(-c2cnc(Nc3ccc(F)cc3)c3c2CCO3)ccn1 | -23.2%[39.2 µM]
COc1cc(C)c2c(c1C)C[C@H](C(C)C(=O)NCc1ccco1)CC2 (stereo partly drawn) | 7.94µM* | nsP2 cell sec=-13.6%
CC(=O)OC1(C)CC(O)C2(O)C=COC(OC3OC(CO)C(O)C(O)C3O)C12 (stereo not drawn) | -1.7%[10 µM]
C=C(CO)C(=O)O[C@H]1C[C@@]23O[C@@H]2CC/C(=C/[C@H]2OC(=O)C(=C)[C@H]12)CO[C@H]3O | ? | nsP2 cell sec=12.5%[33.5 µM];NSP2 full ctr=?;Furin counterscr=-0.9%[33.5 µM];NS23 peptide cs=?;Papain cs=-6.9%[33.5 µM];nsP2pro confirm=-38.4%[16.7 µM];HCV NS3 counter=?
CSc1nc(=O)c2c(n1C)NC(=O)CC2c1cc(F)cc(F)c1 (stereo not drawn) | 0.5%
C/C(=C(\CCOP(=O)(O)O)SC(=O)c1ccccc1)N(C=O)Cc1cnc(C)nc1N | -8.4%[2.68 µM]
CC(C)CNC(=O)N1CCCCC1c1nc(CCOc2ccc(F)cc2)no1 (stereo not drawn) | i
O=c1[nH]c(CN2CCOCC2)nc2sc3c(c12)CCCC3 | 1.4%
O=S(=O)(Nc1nccs1)c1ccc(NCc2ccc(Br)cc2O)cc1 | -15.9%
CCC1OC(=O)C(C)C(OC2CC(C)(OC)C(O)C(C)O2)C(C)C(OC2OC(C)CC(N(C)C)C2O)C(C)(O)CC(C)C2NC(COCCOC)OC(C2C)C1(C)O (stereo not drawn) | 21.0%
COc1cc(CCN)ccc1O | ? | nsP2 cell sec=8.2%;NSP2 full ctr=-2.7%;Furin counterscr=3.5%;NS23 peptide cs=-3.6%;Papain cs=-7.9%;nsP2pro confirm=-15.1%;HCV NS3 counter=i
O=C(O)c1cccc(-c2noc(-c3ccc(Cl)cc3)n2)c1 | i
Cc1ccsc1-c1[nH]nc2ncc(-c3ccnn3C)nc12 | -2.0%[39.2 µM]
O=C(O)C1CCc2cc(C3CCCCC3)c(Cl)cc21 (stereo not drawn) | 6.0%
COc1ccc(NC(=O)c2c(NCc3sccc3C)sc3c2CCCC3)c(OC)c1 | -12.8%
CC1=C(C(=O)O)N2C(=O)[C@@H](NC(=O)[C@H](N)c3ccc(O)cc3)[C@H]2SC1 | -22.9%
SMILES | nsP2pro primary | others
CCCCOc1ccc(OCCCN2CCOCC2)cc1 | 11.6%
Cc1ccsc1CN1CCc2nc(N3CCN(c4ccccc4F)CC3)ncc2C1 | -20.3%
Cc1nn(Cc2ccccc2)c(C)c1[C@@H]1C=C[C@@H](NC(=O)c2cccs2)C1 | -4.5%[39.2 µM]
O=C(CCCCSc1nnc(-c2cccc3ccccc23)o1)Oc1ccc(F)cc1 | i
CC(=O)Nc1ccccc1NC(=O)c1cnn2c(C)cc(C)nc12 | 1.3%
Cc1cccc(C(=O)Nc2ccc(N3CC=C(c4ccccc4C)CC3)c(C(=O)O)c2)c1 | 9.53µM* | nsP2 cell sec=30.4%;NSP2 full ctr=2.06µM*;Furin counterscr=?;NS23 peptide cs=7.3µM*;Papain cs=1.4%;nsP2pro confirm=5.04µM*;HCV NS3 counter=1.63µM*
CCOC(=O)OCC/C(SC(=O)OCC)=C(\C)N(C=O)Cc1cnc(C)nc1N | 0.0%
Cc1cnc(-c2ccccc2CO)nc1NCC1CCN(c2cccnc2)CC1 | i
C=C[C@@]12COC(=O)C(=C)C1[C@@H](O)[C@H](C(=C)C(=O)OC)[C@@H](OC(=O)C(=C)CO)C2 (stereo partly drawn) | -13.1%[10 µM]
CC(=O)O[C@@H]1CC[C@@]2(C)C(CC[C@]3(C)C2[C@H](O)C=C2[C@H]4[C@@H](C)[C@H](C)CC[C@]4(C)CC[C@]23C)[C@@]1(C)C(=O)O (stereo partly drawn) | -15.3%[10 µM]
O=C(Cn1cccc1-c1nc(-c2ccccc2)no1)N1CCN(c2ccccc2)CC1 | -14.7%
O=C(Nc1cncnc1)c1cccs1 | -2.6%
C/C=C/C=C/C=C/C(=O)O[C@@H]1[C@@H](OC)C2=C(C(=O)N(C(C)C(=O)O)C2)[C@@]2(C)CCCC(C)(C)[C@H]12 (stereo partly drawn) | 68.0%[10 µM]
C=C(C)C(=O)O[C@H]1[C@H]2C(=C)C(=O)O[C@@H]2C[C@@H](C)[C@@H]2O[C@@H]2C(=O)[C@](C)(O)[C@@H]1OC(=O)C(=C)C | -3.2%[10 µM]
CC(=O)[O][Hg][c]1ccccc1 | 1.24µM* | nsP2 cell sec=1.26µM*;NSP2 full ctr=1.83µM*;Furin counterscr=1.16µM*;NS23 peptide cs=4.61µM*;Papain cs=-6.5%;nsP2pro confirm=0.356µM*;HCV NS3 counter=?
